Screens (PubChem)
Pf Dd2 growth: qHTS Primary assay for Inhibitors of Plasmodium falciparum Dd2 growth in vitro; 120,000 tested, 4.3% active; Potency, µM (series often up to 28.9 µM), for the others: at the highest dose activity, negative = inhibition, most hits filed as inhibitors; P. falciparum Dd2 growth, SYBR Green, 72 h; AID 1347417, 2020; active = well fitted inhibition curve with a large enough effect;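 note: plate controls were DMSO vehicle for no effect and reference drug for full effect; nearly all actives have a fitted effect of over 65% in size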
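Readout: SYBR Green fluorescence, 485 nm excitation, 535 nm emission, after ~16 h lysis at 37C. Before that, Dd2-infected red cells (2.5% hematocrit) grew 72 h with compound, 29 uM top final concentration.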
The depositor's hits bear a star; i = inactive; [ ] = another dose, or the depositor's remark. The sample as a whole holds a higher share of hits than the screen did. Potency is the fitted concentration of half-maximal effect.

SMILES	Pf Dd2 growth
Cc1ccc(-n2ncc(C(=O)NCCCN3CCCCC3)c2C2CCN(C(=O)OC(C)(C)C)CC2)cc1	10µM*
c1ccc(-c2noc(-c3cncnc3Nc3ccc4c(c3)OCCO4)n2)cc1	i
O=[N+]([O-])c1cccc(-c2noc([C@@H]3Cc4nc[nH]c4CN3Cc3ccc(F)cc3)n2)c1	10µM*
CCC(C)Cn1c(COc2ccc(OC)cc2)nc2ccccc21 (centres undefined)	i
O=C1c2cnc(-c3ccc(F)cc3F)nc2OCCN1Cc1ccc(F)cc1F	-2%[44.1 µM]
CN(C)Cc1cn(C[C@H]2C[C@@H](NC(=O)COc3ccccc3)[C@H](O)[C@@H]2O)nn1	9%[44.1 µM]
CN(C)c1ccc(CN2CCC(c3nc4ccncc4[nH]3)C2)cc1 (centres undefined)	-18%[44.1 µM]
COc1ccccc1Nc1cc(C(=O)NC2CCCC2)c2ccccc2n1	17%
CN1[C@@H](CCC(=O)NCc2cccs2)CNC(=O)[C@@H]2[C@H]1CCN2Cc1ccc(S(C)(=O)=O)cc1	i
Cc1ccc(NC(=O)c2oc3ccc(S(=O)(=O)N(C)C4CCCCC4)cc3c2C)c(C)c1	i
COc1cccc(-c2nnc(SCC(=O)N(C)C3CCCCC3)o2)c1	0%
O=C(CSc1nc2ccccc2c2nc(-c3ccccc3)nn12)Nc1ccc(Br)cc1	i
CC(=O)N1CCCC(c2[nH]ccc2C(=O)N2CCN(c3ncccn3)CC2)C1 (centres undefined)	14%
O=C1CC2(CCN(Cc3ccc(C(F)(F)F)cc3)CC2)Oc2cc(Cl)ccc21	i
CCC(=O)NCc1cccnc1Oc1ccccc1OC	5%
Cc1ccc(C)c(CN2C(=O)c3ccccc3S(=O)c3ccc(C(=O)NCCc4ccc(Cl)cc4)cc32)c1 (centres undefined)	5µM*
O=C(Cn1cc(SCc2ccccc2Cl)c2ccccc21)N1CCCCCC1	-21%
CC1CCC2(CC1)OCC(C(=O)NCc1ccccc1)N2C(=O)c1ccc(Cl)c(Cl)c1 (centres undefined)	8.9µM*
NCc1cccc(-c2cncnc2)c1	6%[44.1 µM]
COc1ccc(-c2nc(-c3ccccc3)c(-c3ccc(F)cc3)[nH]2)c(OC)c1C	11µM*
O=C(CN1CC2CC(C1)[C@H]1CCCC(=O)N1C2)NC1CC[S+](=O)([O-])C1 (some centres undefined)	-18%
CC(C)NC(=O)CC1=C2CCCCC2N(C)C1=O (centres undefined)	6%
COCCN1C(=O)[C@H]2CN(Cc3ccc(OC)c(OC)c3Cl)C[C@H]2C1=O	-23%
COc1ccc(OC)c(NC(=O)CC2CCCN(c3cn[nH]c(=O)c3)C2)c1 (centres undefined)	i
O=C(Cc1ccc(F)cc1)N1CCC2(CC1)CC(N(Cc1ccccc1)C1CC1)CCO2 (centres undefined)	5.6µM*
SMILES	Pf Dd2 growth
COc1cc(OC)cc(OCc2nc3c(n2Cc2ccccc2)C(=O)N(Cc2cccc(Cl)c2)CCN3)c1	7.9µM*
COc1ccccc1/C=C/CN1CCCC(CCC(=O)Nc2ccccc2F)C1 (centres undefined)	8.9µM*
COc1ccc(-c2cc3ccc(O)c(CN4CCC(C)CC4)c3oc2=O)cc1OC	2.5µM*
COc1ccc(C(=O)N2CCN(c3cc(C(F)(F)F)ncn3)CC2)cc1OC	1%
COc1cccc(N2CC(C(=O)NCC(F)F)NC2=O)c1 (centres undefined)	-1%[44.1 µM]
COc1ccc(CN[C@@H]2CCC[C@@H](C(=O)NCc3cc(C)on3)CC(=O)N(C)C2)cc1	11%[44.1 µM]
Cc1cn(CC(=O)N2CCc3nc(-c4cn[nH]c4)[nH]c3C2)c(=O)[nH]c1=O	-2%
Cc1ccccc1-c1cc(-c2cn[nH]c2)c2cncn2c1	-26%[44.1 µM]
Cc1cnc(C(=O)NC2C[C@H]3CC[C@@H](C2)N3C(=O)COc2ccc(Cl)cc2C)cn1 (some centres undefined)	i
CCn1ccc(C(=O)N2CCC(N3C(=O)C(O)C34CCCCC4)CC2)n1 (centres undefined)	-6%
C[C@]1(CO)[C@H]2Cc3sc(NC(=O)C4CCCCC4)nc3[C@@H](CC(=O)O)[C@]2(C)CC[C@H]1O	-21%
CCOc1cc2c(cc1OCC)C(CC(=O)O)N(C(=O)Nc1ccccc1C(F)(F)F)CC2 (centres undefined)	27%
C[S+](=O)([O-])c1ccc(-c2nccc3c(=O)cc(-c4ccncc4)oc23)cc1	i
COc1ccc(-c2nnc(SCC(=O)N3CCC(C)CC3)o2)cc1	-13%
CC(C)CCNC(=O)c1cc(-c2ccc(Br)s2)nc2ccccc12	3%
Cc1ccc(C)c(C(=O)CSc2nc3cc(C(=O)NC4CCCC4)ccc3c(=O)n2CC2CCCO2)c1 (centres undefined)	10µM*
CC(C)NC(=O)C[C@@H]1C[C@H]2O[C@H](CNC3CCC(F)(F)CC3)[C@@H](O)[C@H]2O1	31%[44.1 µM]
CC(C)C[C@@H]1N[C@H](C(=O)NC2CCCC2)Cc2cn(CC3CC3)c3cccc1c23	-16%[44.1 µM]
CCN1c2cc(C(=O)Nc3ccc(OC(F)(F)F)cc3)ccc2C(=O)N2CCCC21 (centres undefined)	-15%
COCCC(=O)N1CC(F)(F)C[C@H]1c1nc(C2CC2)no1	1%
CN(CCCN1CCOCC1)Cc1nc(-c2cccs2)no1	-23%
CCOc1ccccc1C(=O)Nc1ccc(S(=O)(=O)Nc2nc(C)cc(C)n2)cc1	-4%
COc1cccc(C(=O)NCC2CCCN(Cc3nc4ccccc4[nH]3)C2)c1OC (centres undefined)	i
O=C(CCC1CCCN(C(=O)Cc2c[nH]c(=O)[nH]c2=O)C1)Nc1ccccc1F (centres undefined)	-20%
